Consider 22 compounds from PubChem BioAssay.

Calls of active or inactive are those of the source. No rule for the calls is given here.

Chain of Pantothenate synthetase (Mycobacterium tuberculosis (strain ATCC 25618 / H37Rv)) (P9WIL5 whole entry, looked up): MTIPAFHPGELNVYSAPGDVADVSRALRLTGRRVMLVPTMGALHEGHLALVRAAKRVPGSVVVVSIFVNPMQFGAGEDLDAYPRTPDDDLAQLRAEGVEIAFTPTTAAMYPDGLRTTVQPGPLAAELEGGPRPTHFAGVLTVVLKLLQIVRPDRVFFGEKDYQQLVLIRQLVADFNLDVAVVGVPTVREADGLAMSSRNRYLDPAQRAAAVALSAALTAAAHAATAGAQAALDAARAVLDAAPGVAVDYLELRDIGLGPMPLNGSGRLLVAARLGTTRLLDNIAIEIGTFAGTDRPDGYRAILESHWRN

This test addresses Pantothenate synthetase (Mycobacterium tuberculosis (strain ATCC 25618 / H37Rv)) (UniProt P9WIL5). Description: Recombinant Mtb pantothenate synthetase (PanC) inhibitors, coupled enzyme, confirmatory (AID 375).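 Also: 0% = full reaction with vehicle and 100% = no enzyme background.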 The following applies: coupled enzyme assay; at 10 µM, stronger effect = higher value.
Regarding `Cc1ccc(NC(=O)CN(C)S(=O)(=O)c2cccc3nsnc23)cc1Cl`, the inhibition is 1% (inactive).

`O=S1(=O)CCC(N=Cc2cc(Br)ccc2O)C1` (configuration not stated): the inhibition is 0% (inactive). As for `O=C1CC(c2ccsc2)c2cc3c(cc2N1)OCCO3` (configuration not stated), the inhibition was 0% (inactive).

On to `CCCCOCP(=O)(CCCC)COCCCC`, for which the inhibition was 1% (inactive).

As for `O=C(O)COc1ccc(S(=O)(=O)NCCc2ccccc2)cc1`, the inhibition is 6% (inactive). Then `CN1CCN(CC(=O)N2c3ccccc3C(C)(c3ccccc3)CC2(C)C)CC1` (configuration not stated), with 0% (inactive); and `CN(C)S(=O)(=O)c1ccc(Oc2ccc(S(=O)(=O)N(C)C)cc2)cc1`, with 4% (inactive); and `COC(=O)c1[nH]c2c(c1C)C(=O)CC(c1cccs1)C2` (configuration not stated), with 3% (inactive).

Regarding `O=C(NCC1CCCO1)c1cc(-c2ccncc2)nc2ccc(S(=O)(=O)N3CCOCC3)cc12` (configuration not stated), the inhibition is 0% (inactive). Then `Nc1c(Sc2ccccc2)c(=O)[nH]c(=O)n1Cc1ccccc1`, with 0% (inactive); and `CSc1nc(N2CCOCC2)c2c(c1C#N)CCCCC2`, with 0% (inactive).

Take `CCCC(=O)Nc1ccc(OCC(=O)OC)cc1`: the inhibition was 5% (inactive). Turning to `CCOC(=O)N1CCN(C(=O)CN2C(=O)COc3ccc(C)cc32)CC1`, the inhibition was 6% (inactive). Then `CCSc1nc(O)c(CC)c(=O)n1C(C)CC` (configuration not stated), with 3% (inactive); and `CC(C)NCC(O)COc1ccc(CCOCC2CC2)cc1` (configuration not stated), with 0% (inactive). Consider `C/C(N)=C(/C#N)C(=O)COC(=O)c1cc(C)n(-c2ccc(F)cc2)c1C`, for which the inhibition was 2% (inactive). On to `CC(=O)c1ccc(Oc2cc(C)nc(-n3nc(C)cc3C)n2)cc1`, for which the inhibition was 4% (inactive). Consider `COC(=O)CNc1nc(C2CC2)nc2c1nnn2Cc1ccccc1Cl`, for which the inhibition was 6% (inactive).

Regarding `O=C(Nc1cccc(NC(=O)c2cccnc2)c1)c1cccnc1`, the inhibition was 1% (inactive). For `COC(=O)Nc1ccc(S(=O)(=O)N2CCCCCC2)cc1` the value was 0% (inactive); for `Cc1[nH]nc2c1C(=O)CC(C)(C)C2`, 0% (inactive); for `CCOc1cc(C(=O)Nc2c3c(nn2C(C)(C)C)CS(=O)C3)cc(OCC)c1OCC` (configuration not stated), 4% (inactive).

A word on the inhibition: it is the relative decrease from the control value, in per cent.
